# Hits are enriched below; roughly 10% of the tested compounds scored in any of these assays.
# HP1b chromo inh: HTS for Inhibitors of HP1-beta Chromodomain Interactions with Methylated Histone Tails. Potency, µM (series often up to 114 µM), actives largely listed as inhibitors. hit rate 0.56% among 390,000. AlphaScreen HP1-beta / biotin-H3K9me3 peptide binding. Chromobox protein homolog 1 (Homo sapiens), P83916; further: nearly all actives have a fitted effect of over 70% in size
#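 Compound inhibition of the preformed complex between 50 nM HP1-beta and 50 nM biotinylated H3K9me3 peptide was read by AlphaScreen. Buffer was PBS pH 7.4 with 0.01% Tween-20. Incubations ran 30 min at room temperature, with 10 ug/mL donor/acceptor beads.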
# G9a block: qHTS Assay for Inhibitors of Histone Lysine Methyltransferase G9a; AID 504332, 2011; G9a H3K9 monomethylation, AlphaScreen, 2 h; Potency, µM (highest dose often 102 µM), most hits filed as inhibitors; Histone-lysine N-methyltransferase EHMT2 (Homo sapiens), Q96KQ7; hit rate 8.8% among 350,000; further: nearly all actives have a fitted effect of over 75% in size
#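 Compounds were preincubated with 20 nM G9a for 15 min, after which biotinylated H3K9 peptide (500 nM) and SAM (20 uM) started a 2 h room-temperature reaction. Monomethylated product was quantified by antibody-based AlphaScreen chemiluminescence.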
# BAZ2B block: qHTS Assay for Inhibitors of BAZ2B; AID 504333, 2011; Bromodomain adjacent to zinc finger domain protein 2B (Homo sapiens), Q9UIF8; hit rate 4.4% among 360,000; Potency, µM (series often up to 114 µM), usual class: inhibitors; AlphaScreen BAZ2B-H3K14Ac peptide displacement; further: nearly all actives have a fitted effect of over 60% in size
#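 Compounds, titrated to a top concentration of 110 uM, were incubated 30 min at room temperature with preformed BAZ2B/acetyl-K14 H3 peptide complex (50 nM each). Proximity signal was measured by AlphaScreen after 20 min with beads.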
# GLS inh: qHTS for Inhibitors of Glutaminase (GLS); GLS enzymatic activity, qHTS titration; Glutaminase kidney isoform, mitochondrial (Homo sapiens), O94925; Potency, µM (top dose mostly 45.5 µM), actives largely listed as inhibitors; hit rate 0.21% among 410,000
#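 Coupled fluorescence readout: glutamate oxidase/HRP/Amplex Red detect glutamate formed by hKGA from L-glutamine (1 mM solution added). Buffer 45 mM KH2PO4 pH 8.2, 0.02% Tween-20; reads at t0 and 30 min RT.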
# JMJD2A Tudor inh: qHTS Assay for Inhibitors of JMJD2A-Tudor Domain | AlphaScreen JMJD2A-Tudor / H3K4me3 peptide binding | Lysine-specific demethylase 4A (Homo sapiens), O75164 | hit rate 4.4% among 390,000 | AID 504339, 2011 | Potency, µM (highest dose often 114 µM), actives largely listed as inhibitors; further: nearly all actives have a fitted effect of over 50% in size
# Target sequence (O75164 whole entry, looked up, the tested form may be a part): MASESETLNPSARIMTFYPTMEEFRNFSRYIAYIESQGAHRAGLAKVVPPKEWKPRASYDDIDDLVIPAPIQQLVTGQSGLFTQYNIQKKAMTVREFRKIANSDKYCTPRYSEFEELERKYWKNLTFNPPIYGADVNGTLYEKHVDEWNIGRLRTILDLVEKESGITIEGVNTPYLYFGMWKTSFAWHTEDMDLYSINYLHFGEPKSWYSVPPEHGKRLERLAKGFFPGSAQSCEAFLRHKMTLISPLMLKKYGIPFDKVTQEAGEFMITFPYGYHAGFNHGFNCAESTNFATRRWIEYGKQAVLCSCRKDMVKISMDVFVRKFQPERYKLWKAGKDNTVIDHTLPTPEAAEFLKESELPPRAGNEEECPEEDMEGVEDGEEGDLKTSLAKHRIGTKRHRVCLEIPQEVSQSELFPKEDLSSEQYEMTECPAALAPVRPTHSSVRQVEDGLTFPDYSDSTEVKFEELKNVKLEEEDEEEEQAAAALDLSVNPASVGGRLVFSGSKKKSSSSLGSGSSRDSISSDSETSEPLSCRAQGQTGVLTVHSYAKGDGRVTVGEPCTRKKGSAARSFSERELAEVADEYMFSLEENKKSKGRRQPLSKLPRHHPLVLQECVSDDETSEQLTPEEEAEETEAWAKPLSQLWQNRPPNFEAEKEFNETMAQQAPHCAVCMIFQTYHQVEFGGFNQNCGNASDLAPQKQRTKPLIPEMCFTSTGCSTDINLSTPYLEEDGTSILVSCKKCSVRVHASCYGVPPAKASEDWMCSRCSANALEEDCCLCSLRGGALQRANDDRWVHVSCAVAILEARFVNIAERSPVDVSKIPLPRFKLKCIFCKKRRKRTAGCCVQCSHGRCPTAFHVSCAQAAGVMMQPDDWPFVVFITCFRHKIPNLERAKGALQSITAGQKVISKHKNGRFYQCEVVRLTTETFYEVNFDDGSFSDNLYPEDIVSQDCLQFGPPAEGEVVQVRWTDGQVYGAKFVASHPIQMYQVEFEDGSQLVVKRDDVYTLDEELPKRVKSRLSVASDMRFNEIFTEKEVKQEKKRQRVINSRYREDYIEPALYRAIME
# A number is an active result; 0 = inactive; ? = inconclusive; - = no result given; ! = not active in a repeat; [ ] = remark or other dose. The call rests on the fitted dose curve; in most records, active means well fitted curve in the direction sought with a large enough effect; inconclusive means small, poorly fitted or top-dose-only effect, or another doubt; inactive means no such curve, though single readings can be large; an effect the other way counts as inactive or inconclusive.
SMILES,HP1b chromo inh,G9a block,BAZ2B block,GLS inh,JMJD2A Tudor inh
Cc1ccccc1NC(=O)CSc1nc2c(c(=O)n(C)c(=O)n2C)n1C,0,70.8µM,0,0,0
Cc1c(Cl)cccc1-c1ccc(CNCc2ccccn2)o1,0,79µM,25µM,0,?
O=C(CCc1ccc(Oc2cc([N+](=O)[O-])cc([N+](=O)[O-])c2)cc1)N1CCCCCC1,?,?,25µM,0,40µM
COCCn1nnnc1C(c1ccc(OC)cc1)N1CCC(C)CC1 (stereo unspecified),0,0[12.7 µM],?,0,0
COc1ccc(C(=O)N2CCN(Cc3ccccc3[N+](=O)[O-])CC2)cc1,?,16µM,50µM,0,22µM
O=C1Nc2ccc(F)cc2C12SCCS2,0,0[0.0925 µM],0,0,0
CCNc1nc(NCC)nc(C(=O)NN)n1,0,0,2.8µM,0,40µM
COc1cccc(Cn2c(=O)c(C)nc3cnc(N4CCOCC4)nc32)c1,-,0[12.7 µM],-,-,-
Cc1cccc(NC(=O)c2ccc3c(O)c(S(=O)(=O)c4ccccc4)c(=O)[nH]c3c2)c1C,0,?,0,0,?
CCC(C)(C)c1ccc(Oc2ccc(N)cc2)cc1,?,40µM,?,0,56µM
COCCCOc1cc(C[C@@H](C[C@H](N)[C@@H](O)C[C@H](C(=O)NCC(C)(C)C(N)=O)C(C)C)C(C)C)ccc1OC,-,-,-,0,-
O=C(Nc1ccccc1N1CCCC1)C1CCN(S(=O)(=O)c2ccccc2)CC1,0,50.1µM,0,0,?
O=C1c2cccnc2C(=O)N1CNc1ccc(Cl)cc1,0,?,56µM,0,0
COc1ccc(/C=C2\CCCC(C(=O)C(F)(F)F)=C2O)cc1,0,8.91µM,0,0,0
N#Cc1c2c(c(=S)n(-c3ccccc3)c1N)CCCC2,0,8.9µM,?,0,0
O=C(O)COc1nn(Cc2ccccc2)c2ccccc12,-,0[12.7 µM],-,0,-
Cc1ccc(N2C(=O)CC(N(O)C3CC(=O)N(c4ccc(C)cc4)C3=O)C2=O)cc1 (stereo unspecified),0,?,0,0,0
O=[N+]([O-])c1cccc(CN2CCN(c3cccc4[nH]ccc34)CC2)c1,0,32µM,?,0,56µM
C/C(=N\NC(=S)Nc1ccc(F)cc1)c1ccc2c(c1)OCCO2,?,?,35µM,0,32µM
COc1ccc(C(=O)COc2ccccc2C(=O)Nc2ccccc2)cc1,0,0[12.7 µM],0,0,0
Cc1ccc(N2C(=O)[C@@H]3CSC(c4ccc(Cl)cc4)N3C2=O)cc1 (stereo partly specified),0,0,0,0,0
CCn1c(=O)n(CC)c2cc(N3CCCC3)c(NC(=O)c3ccccc3OC)cc21,?,35.5µM,44.7µM,0,?
CC1CCCN(C2=C(NS(=O)(=O)c3ccc(Br)cc3)C(=O)c3ccccc3C2=O)C1 (stereo unspecified),?,?,3.5µM,0,3.5µM
Cc1nc(SCC(=O)Nc2ccccc2)c2oc3ccccc3c2n1,0,0,0,0,0
CC(=O)Oc1ccccc1Cn1c(C)c(C(=O)NCc2ccccc2C(F)(F)F)sc1=O,-,-,-,0,-
SMILES,HP1b chromo inh,G9a block,BAZ2B block,GLS inh,JMJD2A Tudor inh
CCOc1ccc(S(=O)(=O)N2CCN(C(=O)c3cc(-c4ccccc4)nn3-c3ccccc3)CC2)cc1,0,40µM,0,0,0
CCc1ccc(/C=N/n2c(COc3ccccc3)n[nH]c2=S)cc1,0,20µM,0,0,?
Cc1ccc(CNC(=O)c2c(-c3ccccc3Cl)noc2C)cc1,0,0,0,0,0
COCCNC(=O)c1ccc(C)cc1C,0,0,0,0,0
CCCCn1nnnc1C(c1ccccc1)N1CCN(c2cc(C)ccc2C)CC1 (stereo unspecified),-,-,-,0,-
N/C(=N\N=C\c1ccc(O)c(O)c1)c1nonc1N,0,0,45µM,0,0
COc1cc(/C=C2\SC(=Nc3ccccc3)NC2=O)cc(Cl)c1O,0,45µM,0,0,?
COc1ccc(C#Cc2cccc(-c3nc(C(=O)N4CCN(C)CC4)cc4c3[C@H](CCO)N(S(=O)C(C)(C)C)C4)c2)cc1OC (stereo partly specified),-,-,-,0,-
Cc1nc(-c2ccc(S(=O)(=O)NCc3ccc(OC(C)C)cc3)cc2)co1,0,0,0,0,0
Cc1ccc(-n2c(SCC(=O)Nc3ccc4c(c3)OCO4)nnc2-c2cccs2)cc1,0,?,0,0,56µM
N#C/C(=C\c1cccnc1)C(=O)Nc1ccccc1,0,0,0,0,0
CCC(C)(C)n1nnnc1C(c1cc2cc(C)cc(C)c2[nH]c1=O)N1CCCC1 (stereo unspecified),0,7.94µM,0,0,?
COc1ccc(/C=C2\Sc3ccc(C(=O)NC4CC4)cc3N(C)C2=O)cc1OC,0,0,?,0,0
O=C(O)c1ccc(S(=O)(=O)c2ccccc2C(=O)O)c([N+](=O)[O-])c1,0,?,0,0,0
C=CCn1c(CNC(=O)c2ccco2)nnc1SCC(=O)N1c2ccccc2Sc2ccccc21,0,?,79µM,0,0
Cc1cc(NS(=O)(=O)c2ccc(NC(=S)NC(=O)c3ccc(F)cc3)cc2)no1,0,0,0,0,0
CCn1c(=O)c2[nH]c(SC)nc2n(CC)c1=O,-,-,-,0,-
Cc1ccc(C)c(OCC(O)CN2CCN(CCN3C(=O)c4cccc5cccc(c45)C3=O)CC2)c1 (stereo unspecified),0,?,50µM,0,?
O=C(/C=C/c1ccc(O)c(O)c1)OC1C(O)CC(OC(=O)/C=C/c2ccc(O)c(O)c2)(C(=O)O)CC1O (stereo unspecified),0,32µM,0,?,22µM
CCOC(=O)C1CCN(C(=O)CSc2ccccc2)CC1,?,0[12.7 µM],0,0,50µM
Cc1ccc(CN(Cc2cccn2-c2nnc(N3CCCC3=O)s2)C(=O)Nc2ccccc2Cl)cc1,0,0,0,0,0
Cc1cnc2c3c(cc(Cl)c2c1)-c1ccccc1S(=O)(=O)N3,0,-,-,-,20µM
O=C(O)CCc1ccc(-c2ccc(Br)cc2)n1Cc1ccco1,0,?,50µM,0,79µM
Cc1ccc2c(c1)cc1c(=O)n(CC(=O)NC3CCCCC3)nc(C)n12,0,0,0,0,0
CCOc1ccc(C2C(C(=O)Nc3ccc(OC)cc3)=C(C)Nc3nc(SCc4ccc(Cl)cc4)nn32)cc1 (stereo unspecified),0,0,0,0,0
COc1ncc2nc(-c3ccccc3)c(=O)n(CCC#N)c2n1,-,0[0.501 µM],-,-,-

# Bioassay records from PubChem.
